The full ranking holds about 33,000 sequences; the median of “normalized occupancy” is about 0.075, and the highest 2% start at about 0.095. This excerpt belongs to a sample that is enriched for the highest values.

In the assay the target is MaxL homodimer (Homo sapiens, UniProt P61244 1-160). Description: universal protein-binding microarray (PBM); PBS-based mixture, 10 nM His-tagged protein dimer, 2% milk, 200 ng/uL BSA, 50 ng/uL salmon testes DNA, 0.02% TX-100; detection with Alexa 488 anti-His antibody;; high values mean tight binding. As to conditions: protein: recombinant; tags: C-terminal His-tag (pET21a); chain copies: 2; dsDNA, one strand shown. The essentials: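 A His-tagged protein dimer at 10 nM was incubated on Agilent 4 x 44 K arrays of the 'all 10-mer' universal design, then labelled with 10 ng/μL fluorophore-conjugated anti-His antibody and scanned on a GenePix 4400A. A fluorescence intensity was assigned to each 8-mer. Binding occupancy is each such intensity normalised to that of the highest-ranked one.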
MaxL homodimer, sequence (P61244 whole entry): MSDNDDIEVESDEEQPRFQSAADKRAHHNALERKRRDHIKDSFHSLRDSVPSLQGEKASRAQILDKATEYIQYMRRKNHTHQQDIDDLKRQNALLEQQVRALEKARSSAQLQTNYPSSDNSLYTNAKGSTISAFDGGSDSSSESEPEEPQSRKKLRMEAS
CAACGTTC: the binding signal was 0.0755 normalized occupancy. The value for GCTCCTAA was 0.0767 normalized occupancy; that for AGTGGTCG was 0.0719 normalized occupancy; that for CCGTGACG was 0.0782 normalized occupancy. As for ACAAAGGG, the binding signal was determined as 0.0742 normalized occupancy. Turning to CTTCGTGC, the binding signal turned out to be 0.0757 normalized occupancy. As to CATTATTA, the binding signal is 0.0832 normalized occupancy.

As for CCTCGTGC, the binding signal was determined as 0.133 normalized occupancy. For the sequence AGGATGTA, the binding signal worked out at 0.0795 normalized occupancy. The value for CAGCATGC was 0.126 normalized occupancy; that for CACATGCG was 0.159 normalized occupancy. The value for AATGCAAC was 0.0776 normalized occupancy. With GCGCGCGC, the binding signal worked out at 0.0821 normalized occupancy. With AACGTACT, the binding signal is 0.0746 normalized occupancy.

CGCATTTC: the binding signal turned out to be 0.0783 normalized occupancy. Consider CTCATGAC, for which the binding signal came to 0.0906 normalized occupancy.

CGCTCACC: the binding signal is 0.0763 normalized occupancy. For the sequence GGATGTGA, the binding signal turned out to be 0.0786 normalized occupancy. As to CAGATGCG, the binding signal came out at 0.078 normalized occupancy.

On to GACCACGA, for which the binding signal came out at 0.0865 normalized occupancy. Take AGGTGGAC: the binding signal is 0.0775 normalized occupancy. Take AGATGTAT: the binding signal came to 0.0832 normalized occupancy.

For the sequence ATCGTGCA, the binding signal was found to be 0.0816 normalized occupancy. In the case of CCCCCACA, the binding signal turned out to be 0.0839 normalized occupancy. On to ACATGCAC, for which the binding signal is 0.0954 normalized occupancy. As for AGATGCTA, the binding signal amounted to 0.0746 normalized occupancy. For AACATGCT, the binding signal worked out at 0.0905 normalized occupancy. GTAGTCTA: the binding signal was found to be 0.0723 normalized occupancy.

In the case of AACACGGA, the binding signal came to 0.0756 normalized occupancy. Consider AGTCACGC, for which the binding signal was 0.0989 normalized occupancy. In the case of CACGAGTA, the binding signal came to 0.103 normalized occupancy. For CTACACAC, the binding signal worked out at 0.093 normalized occupancy. With CTCAGTAC, the binding signal was 0.0743 normalized occupancy.

For TCACTTAA, the binding signal came out at 0.078 normalized occupancy. Take CGTGTGTC: the binding signal turned out to be 0.0936 normalized occupancy. As for AGGTGTAG, the binding signal was 0.0785 normalized occupancy. Take GTTAGACA: the binding signal is 0.0808 normalized occupancy.

In the case of CTAGCACA, the binding signal is 0.0827 normalized occupancy. The value for CCATGGGG was 0.0949 normalized occupancy; that for CTGTGATA was 0.0741 normalized occupancy; that for ACTGAATC was 0.0726 normalized occupancy. The value for ACCGGTTA was 0.0751 normalized occupancy; that for GACGCGTA was 0.0737 normalized occupancy. Take GTAACACA: the binding signal amounted to 0.0828 normalized occupancy.

Consider CTATGCCA, for which the binding signal is 0.0777 normalized occupancy. On to CGTGACCC, for which the binding signal amounted to 0.0843 normalized occupancy. With ACAGCATA, the binding signal is 0.0896 normalized occupancy.

As to ACTGCATG, the binding signal amounted to 0.0859 normalized occupancy. As for GCCTGGCA, the binding signal amounted to 0.0722 normalized occupancy. The value for AGCATTCC was 0.0752 normalized occupancy; that for GCGTGCAA was 0.0963 normalized occupancy. With TACGCGGA, the binding signal was 0.0723 normalized occupancy. AATGCCGC: the binding signal came to 0.0765 normalized occupancy.

Take CATCACGG: the binding signal stood at 0.0829 normalized occupancy. On to CCGCGAGG, for which the binding signal turned out to be 0.0805 normalized occupancy. The value for AACGTTAG was 0.0732 normalized occupancy. For the sequence CAATGCGC, the binding signal is 0.0788 normalized occupancy. CTTACAAC: the binding signal came to 0.0757 normalized occupancy.

Turning to ATTTATGC, the binding signal was 0.0838 normalized occupancy. Turning to CTGCGTGA, the binding signal worked out at 0.0818 normalized occupancy.

As to AAAGCGTT, the binding signal came out at 0.0746 normalized occupancy.

Regarding AGTCGTGA, the binding signal is 0.0749 normalized occupancy.

In the case of GATGAAAC, the binding signal was 0.0811 normalized occupancy. As for CAACGTAA, the binding signal stood at 0.0776 normalized occupancy. ACCATGCC: the binding signal worked out at 0.0954 normalized occupancy. On to ACGCCGCT, for which the binding signal worked out at 0.0763 normalized occupancy. Turning to AACATGCG, the binding signal turned out to be 0.101 normalized occupancy. With CCCCCGCG, the binding signal amounted to 0.0757 normalized occupancy. Turning to ACACGACT, the binding signal is 0.0807 normalized occupancy. As for AAACGAGG, the binding signal turned out to be 0.081 normalized occupancy. For AACGTTAC, the binding signal is 0.0772 normalized occupancy. CGCGTTGC: the binding signal is 0.0781 normalized occupancy.

Turning to ACATACAG, the binding signal turned out to be 0.0868 normalized occupancy.

In the case of CCATGGTA, the binding signal worked out at 0.0851 normalized occupancy. Turning to AGCGTGGG, the binding signal came to 0.113 normalized occupancy. As to ACAACATC, the binding signal came to 0.0778 normalized occupancy. For ATGCGTGA, the binding signal was 0.0965 normalized occupancy. With ACCGTCCA, the binding signal came out at 0.0727 normalized occupancy.

Take CGTACTGA: the binding signal is 0.0729 normalized occupancy. In the case of ATGGACTA, the binding signal turned out to be 0.0826 normalized occupancy. Consider CCTACAGG, for which the binding signal was 0.0722 normalized occupancy. The value for CAGCATCG was 0.0732 normalized occupancy; that for CATATGGA was 0.095 normalized occupancy. In the case of GCCATGCC, the binding signal is 0.0963 normalized occupancy. With CAGCGTGG, the binding signal was determined as 0.129 normalized occupancy. The value for AATGCACC was 0.0777 normalized occupancy; that for ATCCACGC was 0.109 normalized occupancy. The value for AGTGGGTG was 0.0863 normalized occupancy; that for CCCATGCC was 0.0969 normalized occupancy. In the case of CACGAGGC, the binding signal worked out at 0.134 normalized occupancy.

Take AATGTGAC: the binding signal was found to be 0.0908 normalized occupancy. On to CAAGCGCG, for which the binding signal stood at 0.0759 normalized occupancy. The value for CAGCCGCA was 0.0718 normalized occupancy; that for AACGCCCG was 0.0749 normalized occupancy; that for ACACGTAT was 0.0833 normalized occupancy. Turning to CACGAGAG, the binding signal stood at 0.0911 normalized occupancy. The value for AACAATAC was 0.076 normalized occupancy. For ACTTTAGG, the binding signal was 0.073 normalized occupancy. The value for ACATATGT was 0.0906 normalized occupancy; that for CACACGTA was 0.0925 normalized occupancy; that for GACGCGAA was 0.0735 normalized occupancy. As to CAAATGTA, the binding signal amounted to 0.0834 normalized occupancy. Consider AACGCATA, for which the binding signal came to 0.0871 normalized occupancy.

For AACAGGTG, the binding signal worked out at 0.102 normalized occupancy.

CACGCGTC: the binding signal stood at 0.119 normalized occupancy. As to ATGTGCGG, the binding signal stood at 0.104 normalized occupancy.

In the case of CACGCGGC, the binding signal was determined as 0.151 normalized occupancy. The value for TACTTCTA was 0.0754 normalized occupancy; that for GAACACGA was 0.0948 normalized occupancy. AGACTTGG: the binding signal amounted to 0.0722 normalized occupancy. With AGTTTGAA, the binding signal was 0.0729 normalized occupancy. With AAACAGCA, the binding signal is 0.0759 normalized occupancy. In the case of GCTTCTTA, the binding signal is 0.0746 normalized occupancy. For ATAGACCC, the binding signal was 0.0762 normalized occupancy. GTTTCGCA: the binding signal worked out at 0.0757 normalized occupancy. The value for ACGTGAAC was 0.0842 normalized occupancy; that for ACGTGCAT was 0.104 normalized occupancy; that for ACGCATCA was 0.0829 normalized occupancy. Consider CAAGGAAC, for which the binding signal was found to be 0.079 normalized occupancy. CACGCGCC: the binding signal was found to be 0.116 normalized occupancy. As for ACACGAAT, the binding signal was 0.0776 normalized occupancy. On to ACAGGTGA, for which the binding signal amounted to 0.084 normalized occupancy. For the sequence GCGCGTTA, the binding signal is 0.0795 normalized occupancy. Regarding CCGTACGC, the binding signal is 0.072 normalized occupancy.

Regarding AAGGTGCC, the binding signal turned out to be 0.0753 normalized occupancy. Take ACGCATAC: the binding signal was found to be 0.0842 normalized occupancy. The value for CCATGTAA was 0.0855 normalized occupancy. As to CATATGCG, the binding signal stood at 0.105 normalized occupancy. The value for CGTGTGGC was 0.0953 normalized occupancy. On to CAATTCTA, for which the binding signal amounted to 0.0752 normalized occupancy. AAAATTGA: the binding signal worked out at 0.0757 normalized occupancy. Regarding AACCCCTC, the binding signal stood at 0.0767 normalized occupancy. On to ATGTACAA, for which the binding signal was 0.0815 normalized occupancy. The value for ACATCGTC was 0.0753 normalized occupancy; that for CGCGTGAA was 0.105 normalized occupancy.

On to ATGATGCG, for which the binding signal was found to be 0.0869 normalized occupancy. As to AAAACATA, the binding signal amounted to 0.0798 normalized occupancy. Consider GTCACCTA, for which the binding signal was determined as 0.0725 normalized occupancy.

GACCATAC: the binding signal worked out at 0.0805 normalized occupancy. For AAACGCGG, the binding signal turned out to be 0.0761 normalized occupancy. The value for GATTTGAC was 0.0751 normalized occupancy; that for CATAGGCG was 0.0751 normalized occupancy; that for ACGCGCGC was 0.0821 normalized occupancy.

As for ACCGTGCA, the binding signal was determined as 0.0786 normalized occupancy. In the case of CCCACGTC, the binding signal stood at 0.0804 normalized occupancy.

As for ACCATGCT, the binding signal worked out at 0.123 normalized occupancy. CATTCAGC: the binding signal is 0.0725 normalized occupancy. The value for CATTTGAG was 0.0913 normalized occupancy. For the sequence ACATCGTA, the binding signal was determined as 0.0832 normalized occupancy. Regarding GACCTTAC, the binding signal came to 0.0765 normalized occupancy. Consider AGCCTCTC, for which the binding signal is 0.0729 normalized occupancy. On to CCTTTGTA, for which the binding signal is 0.0734 normalized occupancy. As for CTCGTGTA, the binding signal is 0.103 normalized occupancy. As for AGTGTTCA, the binding signal was 0.0774 normalized occupancy. In the case of ATCATATA, the binding signal was 0.0893 normalized occupancy. Take ATGAGAGC: the binding signal turned out to be 0.078 normalized occupancy.

On to CGCACTGA, for which the binding signal was found to be 0.0735 normalized occupancy. The value for GACATGGA was 0.0844 normalized occupancy; that for ACACGCTA was 0.0915 normalized occupancy.

On to ACATGGGA, for which the binding signal was 0.0901 normalized occupancy. As to GGCTTCCA, the binding signal is 0.0728 normalized occupancy. In the case of GAGGAGAA, the binding signal was 0.0783 normalized occupancy. With CAGGTGGG, the binding signal was 0.101 normalized occupancy.

Consider TCACGAAA, for which the binding signal was determined as 0.0755 normalized occupancy. On to CCATGTGA, for which the binding signal was 0.154 normalized occupancy.

Regarding CACATGTC, the binding signal is 0.159 normalized occupancy. The value for CCAAACGC was 0.073 normalized occupancy. For the sequence AATTATCG, the binding signal came to 0.0772 normalized occupancy. Regarding ATCGCGTC, the binding signal was determined as 0.0719 normalized occupancy. As to GGACGGCA, the binding signal was found to be 0.0718 normalized occupancy. ATCGTGTA: the binding signal is 0.0829 normalized occupancy. As for AACACAGC, the binding signal was found to be 0.0787 normalized occupancy.

The values above are taken from paper PMC4242493, “Sequence specificity incompletely defines the genome-wide occupancy of Myc”.
